The results in this text go back to PubChem BioAssay (NCATS).

A short description of test [1]: Cell Viability - HUV-EC-C (AID 542).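 Further: cells exposed to compound for 40 hours; nearly all actives have a fitted effect of over 35% in size.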 Further: potency means the concentration at half of the fitted maximal effect. Particulars: HUV-EC-C endothelial cell viability, qHTS; series mostly up to 92.2 µM. Put shortly:
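CellTiter-Glo luminescence measured ATP loss in HUV-EC-C cells (1000/well) after 40 hr compound exposure at 37 °C, in complete culture medium. Concentration-response data were Hill-fitted to give AC50.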
For orientation: In qHTS, concentration-response curves come from the screen itself.

A short description of test [2]: Cell Viability - SH-SY5Y (AID 544).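 Further: cells exposed to compound for 40 hours; nearly all actives have a fitted effect of over 55% in size.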 Further: potency means the concentration at half of the fitted maximal effect. The following applies: SH-SY5Y neuroblastoma cell viability; viability change, negative = cytotoxic: at 92.2 µM (top of the series). Put shortly: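 Cytotoxicity measured via ATP-dependent luciferase luminescence (CellTiter-Glo) following 40 h, 37 °C exposure of 1500 SH-SY5Y cells per well. Concentration-response data were fitted with the standard Hill equation to give AC50.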

Test [3] is described as follows: Cellular Toxicity (caspase-3) HepG2 (AID 654).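 Further: cells exposed to compound for 16 hours before reading; 0% = DMSO alone and 100% = caspase signal from 100 µM tamoxifen.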 Particulars: HepG2 caspase-3 activation, luminescence, 0% = DMSO only, 100% = tamoxifen; series mostly up to 92.2 µM. The method in brief:
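Caspase 3/7 activation is measured as a luminescence increase (aminoluciferin substrate) after 16 h compound exposure of human hepatocarcinoma HepG2 cells. AC50 values are Hill fits, scaled between DMSO baseline and 100 uM tamoxifen stimulation.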

Test [4] can be described thus: Cellular Toxicity (caspase-3) HUV-EC-C (AID 656). Particulars: HUV-EC-C cells, caspase-3 activation (apoptosis), vehicle = 0, 100 µM tamoxifen = 100%; series mostly up to 92.2 µM. Put shortly: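 HUV-EC-C cells (1000/well) in complete medium, compound-treated 16 h at 37 °C; caspase-3/7 activity read by Caspase-Glo 3/7 luminescence. Normalized to DMSO (basal) and 100 uM tamoxifen (100%); AC50 from Hill-equation concentration-response fits.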

Test [5] is described as follows: Cellular Toxicity (caspase-3) BJ (AID 658).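 Further: cells exposed to compound for 16 hours.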 Particulars: BJ fibroblasts, luminescence, normalized: DMSO 0%, staurosporine 100%; series mostly up to 91.7 µM. Put shortly: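 Caspase-Glo 3/7 luminescence, read 1 hr after reagent at room temperature, in normal BJ fibroblasts exposed 16 hours at 37 °C. AC50 values from Hill-equation concentration-response, scaled between DMSO basal and 10 uM staurosporine as 100%.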

The nature of test [6]: Cellular Toxicity (caspase-3) MRC-5 (AID 659). The following applies: MRC-5 cells, luminescence, normalized: DMSO 0%, 10 µM staurosporine 100%; series mostly up to 91.7 µM. The method in brief: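 Luminescent Caspase-Glo 3/7 read-out (1 h, room temperature) after a 16 h, 37 °C compound exposure of MRC-5 lung fibroblasts at 1500 cells/well. Concentration-response AC50 from Hill equation; 0% DMSO, 100% 10 uM staurosporine.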

A short description of test [7]: Cellular Toxicity (caspase-3) Mesangial (AID 660).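 Further: cells exposed to compound for 16 h before the caspase read.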 The following applies: mesangial cells; Potency: caspase-3 activation; series mostly up to 91.7 µM. Put shortly: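 Caspase 3/7 activation measured by Caspase-Glo 3/7 luminescence (20 min, room temperature) following 16 h exposure of mesangial cells (1000/well); AC50 from Hill-equation fit, normalized to DMSO and 100 uM tamoxifen.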

Test [8] can be described thus: Cellular Toxicity (caspase-3) N2a (AID 665).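 Further: compound exposure lasted 16 h at 37 °C before readout.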 Particulars: N2a cells, luminescence, normalized: DMSO 0%, 10 µM staurosporine 100%; series mostly up to 92.2 µM. Put shortly:
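Caspase-3/7 activation measured as luminescence from Caspase-Glo reagent (1 h, room temperature) after 16 h compound exposure of mouse N2a cells. AC50 values from Hill-equation concentration-response, scaled between DMSO and 10 uM staurosporine.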

Test [9] in a line: Cellular Toxicity (caspase-3) NIH 3T3 (AID 666). Particulars: NIH 3T3 caspase-3 activation, apoptosis/toxicity, 0% DMSO, 100% is 100 µM tamoxifen; series mostly up to 92.2 µM. The method in brief:
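Caspase-Glo 3/7 luminescence reported caspase activation in 1000 NIH 3T3 cells/well after 16 h compound exposure at 37 C. DMSO set basal and 100 uM tamoxifen set 100% stimulation; concentration-response modeled with the Hill equation for AC50.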

The nature of test [10]: Cell Viability - LYMP2-001 (AID 921). Further: nearly all actives have a fitted effect of over 70% in size. Further: potency means the concentration at half of the fitted maximal effect. The following applies: LYMP2-001 lymphoblastoid cell viability; series mostly up to 92.2 µM. The method in brief:
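Human lymphoblastoid LYMP2-001 cells, 2500 per well, in complete medium, treated 24 h at 37 C. Viability from cellular ATP by CellTiter-Glo luminescence; AC50 from Hill-equation fits of qHTS concentration-response.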

The nature of test [11]: Cell Viability - LYMP1-002 - Assay at 16 hr (AID 948). Further: potency means the concentration at half of the fitted maximal effect. The following applies: LYMP1-002 lymphoblastoid cell viability; series mostly up to 92.2 µM. The method in brief:
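LYMP1-002 human lymphoblastoid cells, 2500/well, were treated with compounds for 16 hr at 37 C in complete medium. Viability was read as intracellular ATP by CellTiter-Glo luminescence, and AC50 was derived from a Hill fit to concentration-response data.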

Test [12] in a line: Cell Viability - LYMP1-003 - Assay at 24 hr (AID 963). Further: potency means the concentration at half of the fitted maximal effect.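 On viability change, negative = cytotoxic: plate controls were DMSO only for no effect and tetraoctylammonium bromide positive control for full effect.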 Particulars: LYMP1-003 lymphoblastoid cell viability; series mostly up to 92.2 µM. The method in brief:
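Concentration-response qHTS: ATP loss measured by CellTiter-Glo luminescence after 24 h compound exposure at 37 C. Cells were LYMP1-003 human lymphoblastoid, 2500 per well. AC50 derived via standard Hill equation modeling.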

Test [13] is described as follows: Cell Viability - LYMP2-003 (AID 965).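 Further: cells exposed to compounds for 24 h before reading; nearly all actives have a fitted effect of over 50% in size.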 Further: potency means the concentration at half of the fitted maximal effect. Particulars: LYMP2-003 lymphoblastoid cell viability; series mostly up to 92.2 µM. The method in brief:
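Human lymphoblastoid LYMP2-003 cells, 2500/well, exposed to compounds for 24 h at 37 C in complete medium. Viability read as intracellular ATP by CellTiter-Glo luminescence; AC50 from Hill-equation fits of qHTS concentration-response data.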

The nature of test [14]: Cell Viability - LYMP2-015 (AID 971). Further: nearly all actives have a fitted effect of over 55% in size. Further: potency means the concentration at half of the fitted maximal effect. The following applies: LYMP2-015 lymphoblastoid cell viability; series mostly up to 92.2 µM. Put shortly: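 Cytotoxicity readout: decrease in intracellular ATP (CellTiter-Glo luminescence) in 2500 LYMP2-015 lymphoblastoid cells/well after 24 h compound exposure at 37 C. Concentration-response data fitted with the standard Hill equation to give AC50.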

The nature of test [15]: Cell Viability - LYMP2-019 (AID 973). Further: nearly all actives have a fitted effect of over 55% in size. Further: potency means the concentration at half of the fitted maximal effect. The following applies: LYMP2-019 lymphoblastoid cell line viability; series mostly up to 92.2 µM. The method in brief:
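AC50 values come from Hill-equation fits of luminescent intracellular ATP (CellTiter-Glo, 30 min, room temperature) following 24 h compound exposure at 37 C. Cells: LYMP2-019 lymphoblastoid line, 2500 per well, in complete culture medium.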

A short description of test [16]: Cell Viability - LYMP2-016 (AID 984). Further: nearly all actives have a fitted effect of over 55% in size. Further: potency means the concentration at half of the fitted maximal effect. Particulars: LYMP2-016 lymphoblastoid cell viability, qHTS; series mostly up to 92.2 µM. Put shortly: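 Human lymphoblastoid LYMP2-016 cells, 2500 per well, treated with compounds for 24 h at 37 C. Viability read as intracellular ATP by CellTiter-Glo luminescence after 30 min at room temperature; AC50 from Hill fits of concentration-response.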

Test [17] is described as follows: Cell Viability - LYMP2-018 (AID 985). Further: nearly all actives have a fitted effect of over 50% in size. Further: potency means the concentration at half of the fitted maximal effect. Particulars: LYMP2-018 lymphoblastoid cells, viability (qHTS); series mostly up to 92.2 µM. The method in brief:
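Viability read as CellTiter-Glo luminescence (cellular ATP) after 24 hr compound exposure at 37 C of 2500 LYMP2-018 lymphoblastoid cells/well, pre-plated 5 hr. Hill-equation modelling gave AC50.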

Test [18] deals with Tumor necrosis factor (Homo sapiens) (UniProt P01375). The experiment in a line: qHTS assay to identify small molecules that stimulate Tumor Necrosis Factor-alpha (TNF-alpha) secretion (AID 651757; active means well fitted curve in the direction sought with a large enough effect in the signal ratio; the % refers to the signal ratio; further: 0% is about no effect). Particulars: Human cells, HTRF 665/615 ratio; series mostly up to 92.2 µM. Put shortly:
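Secreted TNF-alpha quantified by TR-FRET sandwich of two labeled anti-TNF-alpha antibodies, incubated 3 hr at room temperature. Preceded by 17 hr, 37 C compound treatment of THP-1 cells at 3000 cells/well.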

Test [19] addresses Peroxisome proliferator-activated receptor alpha (Homo sapiens) (UniProt Q07869). The experiment in a line: qHTS assay for small molecule agonists of the peroxisome proliferator-activated receptor alpha (PPARalpha) signaling pathway (AID 651778). Further: % of control where 0% means no effect. The following applies: PathHunter PPARalpha complementation, chemiluminescence, 6 h; max response: stronger effect = higher value. The method in brief: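 Chemiluminescence from complemented enzyme reported PPARalpha activation in cells after 6 hr of compound treatment at 37 C. The detection reagent was incubated for 60 min at room temperature, and compounds were scored as agonists.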

Test [20] in a line: qHTS assay for cell viability of the p53RE-bla HCT-116 cell line (AID 743292). Further: nearly all actives have a fitted effect of over 55% in size. Further: potency means the concentration at half of the fitted maximal effect. Particulars: p53RE-bla HCT-116 viability, ATP luminescence, 16 h; series mostly up to 95 µM. Put shortly:
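ATP-based luminescent viability (CellTiter-Glo, 30 min RT) after 16 h compound treatment at 37 C of p53RE-bla HCT-116 cells, seeded at 4,000 cells/well and rested 5 h before dosing.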

Each structure is given as a SMILES string. Several values for one entry are separate records, joined by “and”; a condition that tells them apart may be missing. Equal values may be shown once. Unmarked numbers belong to inactive results. Inconclusive results are not listed. Activity calls are given as the source filed them. Unless noted, the call rests on the fitted dose curve; in most records, active means well fitted curve in the direction sought with a large enough effect; inconclusive means small, poorly fitted or top-dose-only effect, or another doubt; inactive means no such curve, though single readings can be large; an effect the other way counts as inactive or inconclusive.

Tumor necrosis factor (Homo sapiens), sequence (P01375 whole entry, looked up): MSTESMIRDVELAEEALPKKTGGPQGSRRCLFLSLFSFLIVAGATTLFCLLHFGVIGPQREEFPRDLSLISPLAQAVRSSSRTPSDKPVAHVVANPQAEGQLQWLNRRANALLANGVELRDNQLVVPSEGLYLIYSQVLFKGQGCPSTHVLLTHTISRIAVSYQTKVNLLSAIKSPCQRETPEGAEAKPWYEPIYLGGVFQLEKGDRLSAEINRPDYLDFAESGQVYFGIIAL
Peroxisome proliferator-activated receptor alpha (Homo sapiens), sequence (Q07869 whole entry, looked up): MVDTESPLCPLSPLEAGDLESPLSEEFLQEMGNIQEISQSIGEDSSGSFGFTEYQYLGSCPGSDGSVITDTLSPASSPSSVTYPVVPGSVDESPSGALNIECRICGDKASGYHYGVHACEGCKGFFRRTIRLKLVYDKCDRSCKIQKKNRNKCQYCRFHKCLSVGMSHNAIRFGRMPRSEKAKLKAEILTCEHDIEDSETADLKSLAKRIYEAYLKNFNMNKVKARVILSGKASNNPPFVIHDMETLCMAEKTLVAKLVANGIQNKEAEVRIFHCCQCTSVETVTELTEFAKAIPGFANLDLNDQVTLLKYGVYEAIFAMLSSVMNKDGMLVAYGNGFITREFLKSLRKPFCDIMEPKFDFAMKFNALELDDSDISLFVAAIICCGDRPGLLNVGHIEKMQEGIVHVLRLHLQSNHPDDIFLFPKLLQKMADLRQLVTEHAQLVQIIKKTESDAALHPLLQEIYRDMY

Take `OC(c1ccc(Cl)cc1)(c1ccc(Cl)cc1)C(Cl)(Cl)Cl`: the Potency entry in test [1], in test [2], in test [7], in [10], in [11] and in [12] was “inactive” throughout. Moreover, the Potency result in test [13], in test [14], in test [15], in [16], in test [17] and in [18] was “inactive” in each case. The result in test [3], in [4], in test [5], in [6], in [8] and in [9] was inactive. Also, in test [19], the max response was -0.474%. In addition, the Potency in test [20] was 50.1 µM (active).

`[CH3][Hg][Cl]`: the Potency in [1] is 15.8 µM (active); in test [2] it was 2.51 µM (active); in test [10], 1.58 µM (active); in [11] it was 39.8 µM (active); in test [12] it was 50.1 µM (active); in test [13] it was 5.01 µM (active). Further, the Potency in [14] is 3.16 µM (active); in test [15], 5.01 µM (active); in test [16], 3.98 µM (active); in [17] it was 3.16 µM (active). For the same compound, the compound was classed as inactive in test [3], in test [4], in test [5], in test [6] and in test [8]. Moreover, the Potency result in test [18] is “inactive”. The max response in test [19] is -12.7%.

Take `c1ccc2cc3c(cc2c1)-c1cccc2cccc-3c12`: the Potency entry in test [1], in test [2], in [7], in test [10], in test [11] and in test [12] was “inactive” each time. Further, the Potency result in test [13], in test [14], in test [15], in test [16], in [17] and in test [18] was “inactive” in each case. In addition, the Potency result in [20] was “inactive”. Moreover, the outcome in test [3], in test [4], in test [5], in [6], in [8] and in test [9] was inactive. For the same compound, the max response in [19] is 13.7% and 0.159%.

For the compound `Oc1c(Br)c(Br)c(Br)c(Br)c1Br`, the Potency entry in test [1], in test [7], in test [10], in test [11], in test [12] and in [13] was “inactive” each time. The Potency result in [14], in [15], in test [16], in test [17], in test [18] and in [20] was “inactive” throughout. Also, the call in test [3], in test [4], in [5], in [6], in test [8] and in test [9] was inactive. In addition, in test [19], the max response is 10%.

On to `[Cd+2].[Cl-].[Cl-]`, for which the Potency entry in test [1], in [7], in test [13], in test [16], in test [17] and in test [18] was “inactive” each time. The Potency entry in test [20] is “inactive”. In addition, the outcome in test [3], in test [4], in [5], in test [6], in test [8] and in test [9] was inactive. Besides, the Potency in [14] is 50.1 µM (active). In addition, the max response in [19] was -8.85%.

Consider `C[C@@H]1CC[C@@]2(OC1)O[C@H]1[C@@H](O)[C@H]3[C@@H]4CC[C@H]5C[C@@H](O[C@@H]6O[C@H](CO)[C@H](O[C@@H]7O[C@H](CO)[C@@H](O)[C@H](O[C@@H]8OC[C@@H](O)[C@H](O)[C@H]8O)[C@H]7O[C@@H]7O[C@H](CO)[C@@H](O)[C@H](O[C@@H]8O[C@H](CO)[C@@H](O)[C@H](O)[C@H]8O)[C@H]7O)[C@H](O)[C@H]6O)[C@H](O)C[C@]5(C)[C@H]4CC[C@]3(C)[C@H]1[C@@H]2C`, for which the Potency was 25.1 µM (active) in test [1]; 15.8 µM (active) in test [2]; 10 µM (active) in test [10]; 10 µM (active) in [11]; 7.94 µM (active) in [12]; 20 µM (active) in [13]. For the same compound, the Potency in [14] is 15.8 µM (active); in test [15], 12.6 µM (active); in test [16], 25.1 µM (active); in test [17] it was 25.1 µM (active); in test [20] it was 35.5 µM (active). Besides, the result in [3], in [4], in test [5], in [6], in test [8] and in [9] was inactive. Further, the Potency result in test [7] and in test [18] was “inactive” in each case. Besides, the max response in test [19] was -5.72%.
